Screen size: about 350,000 compounds; about 9,900 (2.8%) were called active. Where a call stands in place of a potency, no number is given. Inconclusive results (about 15%) are left out. Calls come from the whole dose curve; as a rule, active = well fitted activation curve with a large enough effect; inconclusive = small, poorly fitted or top-dose-only effect; inactive = no such curve, though single readings can be large or run the other way. Many of the other results were omitted from the sample, so actives are more common in it than they were.
Experiment: A quantitative high throughput screen for small molecules that induce DNA re-replication in MCF 10a normal breast cells. Note: nearly all actives have a fitted effect of over 50% in size.
Conditions: MCF 10A DNA re-replication, Hoechst nuclear intensity, 48 h; series mostly up to 46.1 µM
Potency is the fitted concentration of half-maximal effect.

SMILES	Potency
CCCCn1nc(C(=O)Nc2cccc(C(=O)NC3CC3)c2)c2ccccc2c1=O	inactive
O=C(CN1CCN(C2CCS(=O)(=O)C2)CC1)N1N=C(c2ccc(Cl)cc2)CC1c1ccco1 (stereo not given)	inactive
Cn1c(=O)[nH]c(=O)c2c1nc(Br)n2CCCCSc1nc2ccccc2o1	7.31 µM (active)
O=C1CC(c2ccccc2)C(=O)N2C(=O)CC(c3ccccc3)C(=O)N12 (stereo not given)	inactive
CC(C)(C)OC(=O)c1c(N)n(CCCN2CCCC2=O)c2nc3ccccc3nc12	inactive
O=C(CN1C(=O)C2C3CCC(C3)C2C1=O)Oc1ccc2ccccc2c1 (stereo not given)	inactive
CCOc1cc(C2C(C(=O)OC)=CN(C3CCCC3)C=C2C(=O)OC)cc(Br)c1O	inactive
O=C1N[C@H](Cc2c[nH]c3ccccc23)COC(=O)[C@H](Cc2ccc(F)cc2)C/C=C\C[C@H]1CC(=O)N(CCO)Cc1ccccc1	inactive
COc1cc(C2C(C(=O)c3ccc(C)o3)=C(O)C(=O)N2CCc2ccccc2)ccc1O (stereo not given)	inactive
CC(=C/c1ccccc1)/C=N/NC(=O)c1cc(C)oc1C	inactive
COCCOC(=O)c1[nH]c2c(c1C)C(=O)CC(c1ccc(OC)cc1)C2 (stereo not given)	inactive
C#CCOCCOCCOCCNc1nc(N2CCN(C(=O)[C@H](CCCN=C(N)N)n3cc(C(N)[C@@H](C)CC)nn3)CC2)nc(N2CCN(C(=O)[C@H](CO)n3cc([C@@H](N)C(C)C)nn3)CC2)n1 (stereo not given in full)	inactive
O=c1c(Cl)c(NC2CC2)cnn1-c1ccccc1	inactive
COc1cccc(OC)c1C(=O)Nc1sc2c(c1C(N)=O)CCCC2	inactive
CC(=O)Nc1ccc(NC(=O)COC(=O)c2ccccc2C(=O)c2ccccc2)cc1	inactive
O=C(C(Cl)Cl)N1CCN(c2ccccn2)CC1	inactive
Cc1cccc(-n2ncc(C#N)c2-n2cccc2)c1	inactive
CC(C)CN1CC(C)C(=O)N(c2ccccc2)C1=S (stereo not given)	inactive
CCc1[nH]nc(C(=O)N2CCCC(CO)(Cc3ccc(F)cc3F)C2)c1C (stereo not given)	inactive
CCCC(O)(c1ccccc1)C(c1ccccc1)c1ccccn1 (stereo not given)	inactive
COc1cc2c(cc1OC)C(c1ccc(C)o1)CC(=O)N2 (stereo not given)	inactive
O=C1NCC(Nc2ccccc2)C(=O)N1 (stereo not given)	inactive
COc1ccc(Br)cc1C(=O)NC(=S)Nc1cc(-c2nc3ccccc3[nH]2)ccc1C	inactive
CC(C)=CCc1ccc(O)c(=O)cc1C(C)C	20.6 µM (active)

SMILES	Potency
O=C(CNC(=O)c1ccc2ccccc2c1)Nc1ncccc1O	inactive
O=C(CCC(=O)N1CCN(S(=O)(=O)c2ccc(Cl)cc2)CC1)NCc1cccc(C(F)(F)F)c1	inactive
CN(c1ccccc1)S(=O)(=O)c1ccc(C(=O)N2CCN(c3ccccc3Cl)CC2)cc1	inactive
Cc1cc(C)cc(-c2nnc(SCC(=O)NC3CC3)o2)c1	inactive
CN(Cc1ccccc1)C(=O)COC(=O)/C=C/c1ccc2c(c1)OCO2	inactive
C=CCN1C=C(C(=O)c2ccccc2)C(=O)CC1	inactive
Cn1c(SCC(=O)Nc2nccs2)nnc1-c1cccnc1	inactive
CCOc1ccc(N2C(=O)CC(N(O)c3ccccc3)C2=O)cc1 (stereo not given)	inactive
CCN1C[C@@H]2[C@@H]3C(=O)N(Cc4ccccc4)C(=O)[C@@H]3[C@](Cc3ccccc3)(C(=O)OC)N2C1=NC1CCCCC1	inactive
COc1ccccc1N1CCN(CC(=O)Nc2ccnn2C2CCCC2)CC1	inactive
COc1ccc(Nc2nnc(C)c3ccccc23)cc1	inactive
CC(C)c1ccc2c(c1)c(SC(C)(C)C)c(CC(C)(C)C(=O)O)n2Cc1ccc(Cl)cc1	2.91 µM (active)
O=c1oc2cc(O)ccc2cc1-c1ccc(F)cc1	14.6 µM (active)
N#Cc1ccccc1S(=O)(=O)N1CCN(Cc2c(O)ccc3ccccc23)CC1	inactive
O=C(CCl)NNc1nc(-c2ccccc2)c2cc(Cl)ccc2n1	inactive
CC(=O)Oc1ccc(N(C(C)=O)S(=O)(=O)c2ccc3ccccc3c2)cc1Br	13 µM (active)
COc1cccc(NC(=O)CN(C)CC(=O)Nc2ccc3c(c2)CCC3)c1	0.651 µM (active)
CCN(CC(=O)Nc1ccc(OC)cc1)C(=O)c1ccc(Cl)c(S(=O)(=O)N2CCCC2)c1	inactive
Cc1c(NC(=O)C(C)OC(=O)c2ccccc2O)c(=O)n(-c2ccccc2)n1C (stereo not given)	inactive
COc1ccc(OC)c(NC(=O)CCN2CCC(C)CC2)c1	5.17 µM (active)
O=C1CCCc2c1nc(-c1cccc(Cl)c1)n2O	1.46 µM (active)
CCOC(=O)C1=C(NC(=S)NC(=O)c2ccccc2)c2ccccc2CC1(C)C	4.11 µM (active)
NC(=S)N/N=C/c1ccc([N+](=O)[O-])cc1	inactive
N#CCc1c[nH]c2ccc([N+](=O)[O-])cc12	inactive

SMILES	Potency
COc1cc(OC)cc(C(=O)N[C@H](C(=O)NNC(=O)c2ccc(Br)cc2)C(C)C)c1	inactive
Cc1ccc(OCCOCCOc2ccc(Br)cc2/C=N\NC(=O)c2ccncc2)cc1	20.6 µM (active)
Cc1nc(Nc2ccccc2C)c2cnn(C)c2n1	inactive
CCCn1nc(C(=O)OCc2nc(N)nc(Nc3ccccc3C)n2)c2ccccc2c1=O	inactive
O=Cc1c(Nc2ccccc2Cl)nc2ccccn2c1=O	inactive
CN(C)C(=O)CCc1ccc2c3c([nH]c2c1)[C@]1(C)[C@@H](C(=O)N2CCOCC2)C[C@H](CC(=O)NCCc2ccccn2)C(=O)N1CC3	inactive
Cc1ccc(C(=O)NCCN2CCOCC2)cc1C	inactive
NC(=O)C1CCN(C(=O)c2cc(S(=O)(=O)N3CCN(c4ccccc4)CC3)ccc2Cl)CC1	inactive
CCC(=O)N1CCc2cc(Br)c(S(=O)(=O)NCCN3CCCCC3CC)cc21 (stereo not given)	inactive
COc1cc(C(c2c(NC(=O)c3ccco3)sc(C)c2C)N2CCOCC2)cc(OC)c1OC (stereo not given)	inactive
COc1ccc2c(c1OC)C(=O)OC2Nc1nc(-c2ccccc2)cs1 (stereo not given)	4.61 µM (active)
CC(=O)c1c(N2CCN(c3ccc(F)cc3)CC2)nc(=S)n(-c2ccccc2)c1C	inactive
COc1ccc(/C=C/C(=O)OCC(=O)Nc2cccc(Oc3ccccc3)c2)c(OC)c1	inactive
COc1ccc(OC)c(Cc2cnc3nc(N)nc(N)c3c2C)c1	inactive
O=C(N=C1SC2CS(=O)(=O)CC2N1c1ccccc1)c1ccccc1 (stereo not given)	inactive
O=C(COC(=O)COc1cc(Cl)c(Cl)cc1Cl)NC1CC1	inactive
COc1cccc(/C=C/C(=O)OCC(=O)N2CCN(c3ccccc3)CC2)c1	inactive
CCC(Cc1ccccc1)NC(=O)C1CCCCC1 (stereo not given)	0.651 µM (active)
O=C(CN1C(=O)COc2ccccc21)Nc1ccc(F)cc1	20.6 µM (active)
O=C(c1ccc(Cl)c(S(=O)(=O)N2CCCCCC2)c1)N1CCN(c2ccc(O)cc2)CC1	inactive
COc1ccc(CNC(=O)COc2ccccc2C(=O)c2cnn(-c3ccccc3)c2)cc1OC	13 µM (active)
O=S(=O)(c1ccc(SCc2ccccc2)nc1)N1CCCCCC1	inactive
CC[C@]12c3[nH]c4cc(CCC(=O)N(C)C)ccc4c3CCN1C(=O)[C@@H](CC(=O)NCC13CC4CC(CC(C4)C1)C3)C[C@@H]2C(=O)N1CCN(C(=O)C2CC2)CC1	inactive
Cc1ccc(-c2csc(C(C#N)=C(O)CN3CCN(C(=O)c4ccco4)CC3)n2)cc1	inactive

SMILES	Potency
Cc1ccc(CNC(=O)CC(NC(=O)c2ccccc2)c2ccccc2)cc1 (stereo not given)	inactive
COc1ccc(-n2c(=S)[nH]c3sc4c(c3c2=O)CCc2ccccc2-4)cc1	inactive
CCCCCOc1ccc(CSC2=NCCN2)cc1[N+](=O)[O-]	20.6 µM (active)
CC(=O)Nc1ccc(S(=O)(=O)Nc2nc(-c3ccc(C(C)(C)C)cc3)cs2)cc1	inactive
Cc1cc(C(=O)OCC(=O)NCc2ccco2)c(C)n1-c1ccccc1	6.31 µM (active)
COc1ccc(CCNC(=O)c2cc(-c3ccc4c(c3)OCO4)on2)cc1OC	inactive
CC1CC(=NNC(=O)C2COc3ccccc3O2)CC(C)(C)C1 (stereo not given)	inactive
CCCN(CCC)S(=O)(=O)c1cc2c(cc1Br)CCN2C(=O)CC	18.4 µM (active)
CCN(C[C@H]1N[C@@](Cc2ccccc2)(C(=O)OC)[C@H]2C(=O)N(Cc3ccccc3)C(=O)[C@@H]12)C(=O)c1ccc(C)cc1	inactive
COc1ccc(/C=N/NC(=O)CNC(=O)c2ccc(S(=O)(=O)N3CCCC3)cc2)c(OC)c1	inactive
Cc1ccc(-n2nc3ccc(NC(=O)/C=C/c4ccco4)cc3n2)cc1C	8.2 µM (active)
Cc1cccc(NC(=O)CSc2nnc(-c3ccco3)o2)c1	inactive
O=C(OCC(=O)N1CCCCCC1)c1ccc(Cl)nc1	inactive
O=C(N[C@H]1C/C=C\C(c2cccc(F)c2)N(Cc2ccccc2)C(=O)C1)OCC1c2ccccc2-c2ccccc21 (stereo not given in full)	inactive
O=C(c1cc2cc(Br)cc(Br)c2oc1=O)N1CCOCC1	inactive
C[C@H](NC(=O)OC(C)(C)C)c1nnc(SCC(N)=O)o1	inactive
NC(N)=Nc1nc(-c2ccccc2)c2cc(Cl)ccc2n1	inactive
CC[C@]12c3[nH]c4cc(CCC(=O)N(C)C)ccc4c3CCN1C(=O)[C@@H](CC(=O)NCCCn1ccnc1)C[C@@H]2C(=O)N1CCN(C(=O)C2CC2)CC1	inactive
CCOC(=O)c1ccccc1NC(=O)CSc1nc2ccccc2c(=O)[nH]1	18.4 µM (active)
COc1cccc(-c2cc(C(=O)N/N=C/c3ccc(OC)c(COC(C)=O)c3)c3ccccc3n2)c1	inactive
CCCCN(C(=O)c1nn(C)c(=O)c2ccccc12)c1c(N)n(CCC)c(=O)[nH]c1=O	inactive
CCN(C(=O)COC(=O)c1c(C)nn(-c2ccccc2)c1Cl)c1c(N)n(Cc2ccccc2)c(=O)[nH]c1=O	inactive
COc1ccc(S(=O)(=O)N2CCC(C(=O)NCc3ccco3)CC2)cc1C	inactive

Source: PubChem BioAssay AID624296 (National Center for Advancing Translational Sciences (NCATS), 2012)
